According to ChEMBL document CHEMBL3433997, “St. Jude Leishmania screening dataset” (2016):

The compounds below were run against Hexose transporter 1 (Plasmodium falciparum) (UniProt O97467) (assay: ST_JUDE_LEISH: Cytotoxicity at 2uM final concentration against transgenic Leishmania Mexicana promastigotes LmPfHT that are glucose transport deficient and complemented with the Plasmodium falciparum hexose transporter. Activity is measured by DNA content using SYBR green in vitro).
Assay type: functional

SMILES | inhibition
CN(C)C(C)(C)CN(Cc1ccc(-c2ccc(C(F)(F)F)cc2)cc1)C(=O)Cn1c(CCc2cccc(F)c2F)nc(=O)c2ccccc21 | 0.48%
COc1ccccc1CCNc1nccc(N[C@@H](Cc2ccccc2)C(=O)NCc2cccs2)n1 | 1.77%
Cc1[nH]c(C)c(-c2ccc(Oc3ccc(Cl)cc3)cc2)c(=O)c1C | 30.5%
COCCn1c(Sc2ncnc3sccc23)nc2ccccc21 | 2.13%
CCOC(=O)NCC(=O)Nc1cccc(-c2cccc(-c3nc4cccc(C)c4[nH]3)c2)c1 | 1.64%
CC(C)c1ccc(CN2CCC(NC(=O)c3ccc(-c4cccc(Cl)c4)s3)CC2)cc1 | 4.2%
Cc1cccc(-n2nc(C)c3c2NC(=O)CC3C(=O)c2ccc(Cl)s2)c1 (stereo not given) | 4.4%
CC(=O)N(C)c1cccc(C(=O)Nc2ccc(-c3cccc(-c4nc5cc(C(F)(F)F)ccc5[nH]4)c3)cc2)c1 | 10.1%
NC(=O)C1CCN(Cc2ccc(-c3ccc(-c4nc5cc(C(F)(F)F)ccc5[nH]4)s3)cc2)CC1 | 3.12%
COc1ccc2nccc(N3C[C@H]4C[C@@H]3CN4CCNCc3ccc4c(n3)NC(=O)CS4)c2n1 | 0.1%
O=C(Nc1ccccc1F)N(CCCn1ccnc1)Cc1csc(-c2ccc(CNCc3ccccc3)cc2)n1 | 0.06%
CCN1CCN(CCCNc2ccnc3cc(Cl)ccc23)CC1 | 2.24%
CCc1ccc(NC(=O)c2ccc(CN3CCCN(Cc4cccc(C)c4)CC3)cc2)cc1 | 9.33%
Nc1ccnc2ccc(OCCCCCCc3ccccc3)cc12 | -1.93%
Cc1cccnc1Nc1nc(-c2ccccn2)cs1 | 73.2%
CN(C)CCNc1ncnc2c1[nH]c1ccc(Cl)cc12 | 3.91%
CCCCC(CC)C(=O)C(NC(=O)[C@H](CSC(c1ccccc1)(c1ccccc1)c1ccccc1)NC(=O)OC(C)(C)C)C(=O)OC (stereo not given in full) | 3.76%
CC(C)N1CCN(C(CN2CCN(CCCOc3cccc(F)c3)CC2)c2ccc(F)cc2)CC1 (stereo not given) | -0.57%
CCC[C@@H](/C=N/N(C)C(=O)OC(C)(C)C)NC(=O)[C@H](CC(C)C)NC(=O)c1cc2cccc(OC)c2o1 | 3.92%
COC(=O)c1cccc(C#CCCOCCCCCCNC[C@H](O)c2cc(Cl)c(N)c(Cl)c2)c1 | 0.28%

SMILES | inhibition
COc1ccc(CCNCCCCCNCCc2ccc(Cl)cc2)cc1OC | 6.09%
Cc1ccc(F)c(CN2CCC(N3CC(c4ccccc4)(c4ccccc4)OC3=O)CC2)c1Cl | 9.52%
CCN(CCCN1CCCCC1)c1cc(C)nc(Nc2cc(Cl)cc(Cl)c2)n1 | 2.39%
Cc1ccccc1C1CCN(C2CCC(NC(=O)/C=C/c3cccc(Cl)c3Cl)CC2)CC1 (stereo not given) | 1.26%
Cn1c(=O)n(C)c2cc(CNCCNc3ccnc4cc(Cl)ccc34)ccc21 | 3.88%
O=C(NCCCCCN1CCC(c2c[nH]c3ccccc23)CC1)Nc1cccc(Br)c1 | 7.56%
c1ccc2[nH]c(Nc3ccc(Nc4nc5ccccc5[nH]4)cc3)nc2c1 | 0.37%
COc1cc(NC(=O)CCCCCCCCN2CCN(C)CC2)c2ncccc2c1 | -0.26%
CNC(=O)c1ccccc1Nc1nc(Nc2cccc(CS(C)(=O)=O)c2)ncc1C | 11.9%
CN1CCN(CCCN(Cc2ccc(-c3cccc(CNC4CCCC4)c3)cc2)C(=O)Nc2ccccc2)CC1 | 3.98%
COc1ccc2nccc([C@@H](O)CN3CCC(NCCOc4cccc(C(F)(F)F)c4)CC3)c2c1 | 12.5%
OC[C@H]1CCCN1CC#Cc1cc2c(Nc3ccc(OCc4cccc(F)c4)c(Cl)c3)ncnc2s1 | 3.56%
CCCCN(CCCC)CCCCNc1c2ccccc2nc2ccccc12 | 31.3%
COCC(=O)Nc1nc2ccccc2[nH]1 | 2.67%
COc1ccc(F)cc1-c1ccccc1CNC(=O)CN(C)S(=O)(=O)c1cc(C)cc(Cl)c1C | 1.94%
OC(c1cc(C(F)(F)F)nc2c(F)cccc12)C1CCCCN1 (stereo not given) | 1.52%
COC(=O)c1ccc2nc(-c3ccc(/C=C/C(=O)NC4CCN(Cc5ccccc5)CC4)cc3)[nH]c2c1 | 5.26%
CN(C)C(=O)n1cnc(S(=O)(=O)N(C)c2ccc(Cl)cc2)n1 | 6.99%
O=C(Nc1ccc(-c2csc(-c3nc4ccccc4[nH]3)c2)cc1)Nc1ccc(F)c(F)c1F | 2.98%
Nc1nc(N)c2cc(NS(=O)(=O)c3ccc(-c4ccccc4)cc3)ccc2n1 | 3.47%

These compounds were tested against Glucose transporter (Leishmania mexicana) (UniProt O61059) (assay: ST_JUDE_LEISH: Cytotoxicity at 2uM final concentration against transgenic Leishmania Mexicana promastigotes LmGT2 that are glucose transport deficient and complemented with the L. Mexicana glucose transporter 2. Activity is measured by DNA content using SYBR green in vitro).
Assay type: functional

SMILES | inhibition
CN(C)C(C)(C)CN(Cc1ccc(-c2ccc(C(F)(F)F)cc2)cc1)C(=O)Cn1c(CCc2cccc(F)c2F)nc(=O)c2ccccc21 | 0.79%
COc1ccccc1CCNc1nccc(N[C@@H](Cc2ccccc2)C(=O)NCc2cccs2)n1 | -0.08%
Cc1[nH]c(C)c(-c2ccc(Oc3ccc(Cl)cc3)cc2)c(=O)c1C | 1.29%
COCCn1c(Sc2ncnc3sccc23)nc2ccccc21 | 1.8%
CCOC(=O)NCC(=O)Nc1cccc(-c2cccc(-c3nc4cccc(C)c4[nH]3)c2)c1 | 1.12%
CC(C)c1ccc(CN2CCC(NC(=O)c3ccc(-c4cccc(Cl)c4)s3)CC2)cc1 | 7.5%
Cc1cccc(-n2nc(C)c3c2NC(=O)CC3C(=O)c2ccc(Cl)s2)c1 (stereo not given) | 2.73%
CC(=O)N(C)c1cccc(C(=O)Nc2ccc(-c3cccc(-c4nc5cc(C(F)(F)F)ccc5[nH]4)c3)cc2)c1 | 9.62%
NC(=O)C1CCN(Cc2ccc(-c3ccc(-c4nc5cc(C(F)(F)F)ccc5[nH]4)s3)cc2)CC1 | 4.69%
COc1ccc2nccc(N3C[C@H]4C[C@@H]3CN4CCNCc3ccc4c(n3)NC(=O)CS4)c2n1 | -1.32%
O=C(Nc1ccccc1F)N(CCCn1ccnc1)Cc1csc(-c2ccc(CNCc3ccccc3)cc2)n1 | 3.14%
CCN1CCN(CCCNc2ccnc3cc(Cl)ccc23)CC1 | 2.15%
CCc1ccc(NC(=O)c2ccc(CN3CCCN(Cc4cccc(C)c4)CC3)cc2)cc1 | 5.79%
Nc1ccnc2ccc(OCCCCCCc3ccccc3)cc12 | -1.14%
Cc1cccnc1Nc1nc(-c2ccccn2)cs1 | 90.1%
CN(C)CCNc1ncnc2c1[nH]c1ccc(Cl)cc12 | 2.92%
CCCCC(CC)C(=O)C(NC(=O)[C@H](CSC(c1ccccc1)(c1ccccc1)c1ccccc1)NC(=O)OC(C)(C)C)C(=O)OC (stereo not given in full) | 3.51%
CC(C)N1CCN(C(CN2CCN(CCCOc3cccc(F)c3)CC2)c2ccc(F)cc2)CC1 (stereo not given) | -1.78%
CCC[C@@H](/C=N/N(C)C(=O)OC(C)(C)C)NC(=O)[C@H](CC(C)C)NC(=O)c1cc2cccc(OC)c2o1 | 0.27%
COC(=O)c1cccc(C#CCCOCCCCCCNC[C@H](O)c2cc(Cl)c(N)c(Cl)c2)c1 | 1.01%

SMILES | inhibition
COc1ccc(CCNCCCCCNCCc2ccc(Cl)cc2)cc1OC | 6.63%
Cc1ccc(F)c(CN2CCC(N3CC(c4ccccc4)(c4ccccc4)OC3=O)CC2)c1Cl | 9.68%
CCN(CCCN1CCCCC1)c1cc(C)nc(Nc2cc(Cl)cc(Cl)c2)n1 | 1.01%
Cc1ccccc1C1CCN(C2CCC(NC(=O)/C=C/c3cccc(Cl)c3Cl)CC2)CC1 (stereo not given) | 4.18%
Cn1c(=O)n(C)c2cc(CNCCNc3ccnc4cc(Cl)ccc34)ccc21 | 0.4%
O=C(NCCCCCN1CCC(c2c[nH]c3ccccc23)CC1)Nc1cccc(Br)c1 | 5.45%
c1ccc2[nH]c(Nc3ccc(Nc4nc5ccccc5[nH]4)cc3)nc2c1 | 0.51%
COc1cc(NC(=O)CCCCCCCCN2CCN(C)CC2)c2ncccc2c1 | 0.86%
CNC(=O)c1ccccc1Nc1nc(Nc2cccc(CS(C)(=O)=O)c2)ncc1C | 8.04%
CN1CCN(CCCN(Cc2ccc(-c3cccc(CNC4CCCC4)c3)cc2)C(=O)Nc2ccccc2)CC1 | 5.53%
COc1ccc2nccc([C@@H](O)CN3CCC(NCCOc4cccc(C(F)(F)F)c4)CC3)c2c1 | 0.73%
OC[C@H]1CCCN1CC#Cc1cc2c(Nc3ccc(OCc4cccc(F)c4)c(Cl)c3)ncnc2s1 | 2.65%
CCCCN(CCCC)CCCCNc1c2ccccc2nc2ccccc12 | 12.3%
COCC(=O)Nc1nc2ccccc2[nH]1 | 2.36%
COc1ccc(F)cc1-c1ccccc1CNC(=O)CN(C)S(=O)(=O)c1cc(C)cc(Cl)c1C | 0.93%
OC(c1cc(C(F)(F)F)nc2c(F)cccc12)C1CCCCN1 (stereo not given) | 1.48%
COC(=O)c1ccc2nc(-c3ccc(/C=C/C(=O)NC4CCN(Cc5ccccc5)CC4)cc3)[nH]c2c1 | 5.84%
CN(C)C(=O)n1cnc(S(=O)(=O)N(C)c2ccc(Cl)cc2)n1 | 4.38%
O=C(Nc1ccc(-c2csc(-c3nc4ccccc4[nH]3)c2)cc1)Nc1ccc(F)c(F)c1F | 2.02%
Nc1nc(N)c2cc(NS(=O)(=O)c3ccc(-c4ccccc4)cc3)ccc2n1 | 3.56%
